From PubChem BioAssay (EPA / NIEHS)
Several values for one entry are separate records, joined by “and”; a condition that tells them apart may be missing. Identical values can stand only once. Inconclusive results are not listed. Activity calls are given as the source filed them. The calls were made as follows, unless noted: active = hit-call score of the fitted dose curve at least 0.9, where 1 is the maximum; inactive = score below 0.9.

How the values were obtained:
[1] = BSK_4H_Eotaxin3: BioMAP Diversity Plus: 4H Assay for Eotaxin 3 Biomarker Activity (AID 2283000); settings: primary human endothelial cells (HUVEC); actives raise or lower the signal;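 as to outcome: CCL26 protein level quantified by ELISA in parallel with SRB cytotoxicity check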
Method in brief: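 Chemicals were added to human umbilical vein endothelium cultures, and Eotaxin-3 was quantified by ELISA at 24 h. Values were derived by bidirectional fitting with DMSO serving as negative control and activity baseline.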

[2] = target: human Peroxisome Proliferator-activated Receptor alpha (PPARa), PPARA (gene 5465) (UniProt Q07869); assay: ATG_PPARa_TRANS: Attagene TRANS-FACTORIAL HepG2 Assay for human Peroxisome Proliferator-activated Receptor alpha (PPARa) (AID 2283001; active = hit-call score of the fitted dose curve at least 0.9, where 1 is the maximum)
Sequence of human Peroxisome Proliferator-activated Receptor alpha (PPARa), PPARA (gene 5465) (Q07869 whole entry, looked up, the tested form may be a part): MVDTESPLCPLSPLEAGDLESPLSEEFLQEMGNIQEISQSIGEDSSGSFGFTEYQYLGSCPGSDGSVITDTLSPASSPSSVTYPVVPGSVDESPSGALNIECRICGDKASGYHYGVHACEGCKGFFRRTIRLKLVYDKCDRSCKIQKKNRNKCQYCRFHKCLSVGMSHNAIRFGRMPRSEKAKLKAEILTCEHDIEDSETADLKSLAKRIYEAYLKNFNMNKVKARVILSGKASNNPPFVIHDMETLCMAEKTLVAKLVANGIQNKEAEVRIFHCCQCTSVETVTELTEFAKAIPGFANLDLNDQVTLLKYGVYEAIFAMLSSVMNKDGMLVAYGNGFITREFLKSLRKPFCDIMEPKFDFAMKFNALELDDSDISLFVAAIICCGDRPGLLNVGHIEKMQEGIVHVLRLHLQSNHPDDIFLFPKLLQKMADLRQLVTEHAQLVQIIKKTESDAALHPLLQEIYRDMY
Method in brief: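 Read-out is fluorescence of reporter cDNA fragments resolved by capillary electrophoresis after RT-PCR. Human HepG2 liver cells carried transfected PPARa-Gal4 chimera and GAL4-UAS reporter units, treated 24 h; activity scored as increase over DMSO.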

[3] = target: human Peroxisome Proliferator-activated Receptor delta (PPARd), PPARD (gene 5467) (UniProt Q03181); assay: ATG_PPARd_TRANS: Attagene TRANS-FACTORIAL HepG2 Assay for human Peroxisome Proliferator-activated Receptor delta (PPARd) (AID 2283002; active = hit-call score of the fitted dose curve at least 0.9, where 1 is the maximum)
Sequence of human Peroxisome Proliferator-activated Receptor delta (PPARd), PPARD (gene 5467) (Q03181 whole entry, looked up, the tested form may be a part): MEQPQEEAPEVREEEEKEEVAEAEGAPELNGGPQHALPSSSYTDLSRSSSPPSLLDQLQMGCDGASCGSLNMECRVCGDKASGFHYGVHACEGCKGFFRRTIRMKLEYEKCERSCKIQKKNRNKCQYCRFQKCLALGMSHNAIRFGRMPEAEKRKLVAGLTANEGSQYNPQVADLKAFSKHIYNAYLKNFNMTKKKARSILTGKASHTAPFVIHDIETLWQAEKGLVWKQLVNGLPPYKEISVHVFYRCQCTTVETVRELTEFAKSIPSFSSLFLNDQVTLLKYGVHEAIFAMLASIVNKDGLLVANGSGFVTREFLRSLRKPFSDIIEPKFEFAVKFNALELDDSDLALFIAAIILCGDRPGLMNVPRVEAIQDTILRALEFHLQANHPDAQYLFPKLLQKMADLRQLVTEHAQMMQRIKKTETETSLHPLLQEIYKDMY
Method in brief: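 Read-out is induced reporter mRNA, quantified by RT-PCR with fluorescent labelling and capillary electrophoresis after 24 h dosing. Cells are HepG2 transiently carrying multiple GAL4-UAS reporter units driven by exogenous NR-GAL4 chimeras; DMSO serves as baseline.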

[4] = read-out: Intercellular Adhesion Molecule 1 (ICAM1), ICAM1 (gene 3383); assay: BSK_3C_ICAM1: BioMAP Diversity Plus: 3C Assay for Intercellular Adhesion Molecule 1 (ICAM1) Biomarker Activity (AID 2283003); settings: primary human endothelial cells (HUVEC); actives raise or lower the signal
Method in brief: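 ICAM-1 levels measured by ELISA after HUVEC cultures in the 3C system had been dosed for 24 h. Gain or loss of signal relative to DMSO was fitted in both directions.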

[5] = BSK_3C_Proliferation: Cell Proliferation Assessment in the BioMAP Diversity Plus: 3C Assay (AID 2283006); settings: primary human endothelial cells (HUVEC);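 as to AC50: potency may reflect either rise or fall in cell number versus DMSO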
Method in brief: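 Read-out is total protein by SRB absorbance at 560 nm, taken as a proxy for relative cell number. Primary human umbilical vein endothelium cultured below confluence was dosed for 48 h, TCA-fixed and SRB-stained; curves were fitted bidirectionally versus DMSO.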

[6] = target: Nuclear receptor subfamily 1 group I member 2 (Homo sapiens) (UniProt O75469); assay: ATG_PXR_TRANS: Attagene TRANS-FACTORIAL HepG2 Assay for human Pregnane X Receptor (PXR) (AID 2283008; active = hit-call score of the fitted dose curve at least 0.9, where 1 is the maximum)
Sequence of Nuclear receptor subfamily 1 group I member 2 (Homo sapiens) (O75469 whole entry, looked up, the tested form may be a part): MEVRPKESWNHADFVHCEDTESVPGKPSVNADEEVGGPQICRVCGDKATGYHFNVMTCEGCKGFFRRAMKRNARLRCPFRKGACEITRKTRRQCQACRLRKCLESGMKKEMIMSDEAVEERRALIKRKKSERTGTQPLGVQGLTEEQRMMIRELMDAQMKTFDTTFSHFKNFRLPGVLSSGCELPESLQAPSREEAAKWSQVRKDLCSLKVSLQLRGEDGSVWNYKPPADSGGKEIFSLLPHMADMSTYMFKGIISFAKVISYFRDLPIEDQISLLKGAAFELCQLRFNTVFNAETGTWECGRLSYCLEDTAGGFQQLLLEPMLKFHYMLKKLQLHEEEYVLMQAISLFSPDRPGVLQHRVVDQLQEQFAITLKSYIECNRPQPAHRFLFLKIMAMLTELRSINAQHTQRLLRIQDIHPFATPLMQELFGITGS
Method in brief: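 HepG2 cells transiently transfected with GAL4-UAS reporter units and PXR-Gal4 chimera, exposed 24 h. Reporter mRNA quantified by RT-PCR, fluorescent labelling, HpaI digestion and capillary electrophoresis; gain of signal vs DMSO.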

[7] = target: human RAR-related Orphan Receptor beta (RORb), RORB (gene 6096) (UniProt Q92753); assay: ATG_RORb_TRANS: Attagene TRANS-FACTORIAL HepG2 Assay for human RAR-related Orphan Receptor beta (RORb) (AID 2283010; active = hit-call score of the fitted dose curve at least 0.9, where 1 is the maximum)
Sequence of human RAR-related Orphan Receptor beta (RORb), RORB (gene 6096) (Q92753 whole entry, looked up, the tested form may be a part): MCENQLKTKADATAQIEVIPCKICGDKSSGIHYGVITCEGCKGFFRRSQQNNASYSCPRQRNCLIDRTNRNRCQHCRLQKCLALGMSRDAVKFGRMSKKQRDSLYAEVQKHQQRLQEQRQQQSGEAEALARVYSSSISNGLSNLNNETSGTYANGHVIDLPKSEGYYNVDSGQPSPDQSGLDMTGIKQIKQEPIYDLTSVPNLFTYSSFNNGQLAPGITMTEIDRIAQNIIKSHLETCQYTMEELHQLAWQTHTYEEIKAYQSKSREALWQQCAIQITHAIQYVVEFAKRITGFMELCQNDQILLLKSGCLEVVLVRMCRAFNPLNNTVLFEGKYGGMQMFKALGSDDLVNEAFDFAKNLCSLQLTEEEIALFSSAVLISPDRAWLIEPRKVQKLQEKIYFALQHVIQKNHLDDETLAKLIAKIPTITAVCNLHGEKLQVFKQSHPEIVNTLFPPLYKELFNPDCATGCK
Method in brief: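 Readout is reporter-gene mRNA induction, detected as fluorescence after RT-PCR and capillary electrophoresis, fitted for gain of signal against DMSO controls. Transiently transfected HepG2 liver cells carrying GAL4-UAS reporter constructs were treated for 24 hours.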

[8] = target: human Thyroid Receptor alpha (THRa1), THRA (gene 7067) (UniProt P10827); assay: ATG_THRa1_TRANS: Attagene TRANS-FACTORIAL HepG2 Assay for human Thyroid Receptor alpha (THRa1) (AID 2283014; active = hit-call score of the fitted dose curve at least 0.9, where 1 is the maximum)
Sequence of human Thyroid Receptor alpha (THRa1), THRA (gene 7067) (P10827 whole entry, looked up, the tested form may be a part): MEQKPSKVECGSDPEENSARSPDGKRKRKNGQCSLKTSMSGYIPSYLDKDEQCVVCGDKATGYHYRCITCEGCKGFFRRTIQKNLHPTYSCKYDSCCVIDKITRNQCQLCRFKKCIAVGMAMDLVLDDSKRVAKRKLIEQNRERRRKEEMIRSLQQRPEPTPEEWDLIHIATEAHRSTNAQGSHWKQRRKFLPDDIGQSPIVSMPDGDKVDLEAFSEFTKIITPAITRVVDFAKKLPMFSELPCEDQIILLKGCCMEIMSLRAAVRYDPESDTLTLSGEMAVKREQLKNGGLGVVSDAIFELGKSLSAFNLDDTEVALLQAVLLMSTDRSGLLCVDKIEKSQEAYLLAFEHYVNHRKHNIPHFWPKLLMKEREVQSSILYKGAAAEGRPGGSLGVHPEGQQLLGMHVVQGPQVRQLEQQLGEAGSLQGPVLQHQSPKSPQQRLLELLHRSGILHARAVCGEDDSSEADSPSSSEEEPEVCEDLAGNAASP
Method in brief: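 Reporter transcript induction, read by capillary electrophoresis of 6-FAM-labelled RT-PCR products, reflects activity of a transfected THRa1-Gal4 fusion in HepG2 liver cells. Cells were dosed for 24 h; activity was fitted in the positive direction against DMSO.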

[9] = read-out: E-selectin (Homo sapiens) (UniProt P16581); assay: BSK_3C_Eselectin: BioMAP Diversity Plus: 3C Assay for Eselectin Biomarker Activity (AID 2283015); settings: primary human endothelial cells (HUVEC); actives raise or lower the signal;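 as to outcome: cell surface E-selectin protein quantified by ELISA 24 h after dosing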
Method in brief: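 ELISA read-out of E-selectin on endothelial monolayers after 24 h chemical treatment. Human umbilical vein primary cells served as the system, with DMSO defining baseline activity for bidirectional fitting.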

[10] = read-out: Interleukin-1 alpha (IL1a), IL1A (gene 3552); assay: BSK_BE3C_IL1a: BioMAP Diversity Plus: BE3C Assay for Interleukin-1 alpha (IL1a) Biomarker Activity (AID 2283016); settings: primary human bronchial epithelial cells; actives raise or lower the signal
Method in brief: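 BE3C primary human bronchial epithelium; cpd 24 h; IL-1a by ELISA; bidirectional fit vs DMSO; parallel SRB (0.1% SRB, 10% TCA fix, 560 nm) for cytotoxicity.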

[11] = read-out: Monocyte Chemoattractant Protein-1 (MCP1), CCL2 (gene 6347); assay: BSK_3C_MCP1: BioMAP Diversity Plus: 3C Assay for Monocyte Chemoattractant Protein-1 (MCP1) Biomarker Activity (AID 2283017); settings: primary human endothelial cells (HUVEC); actives raise or lower the signal
Method in brief: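 ELISA read-out of MCP-1 from human umbilical vein endothelial cell cultures harvested 24 h post-dosing. Gain or loss of signal was fitted relative to DMSO.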

[12] = read-out: Monocyte Chemoattractant Protein-1 (MCP1), CCL2 (gene 6347); assay: BSK_4H_MCP1: BioMAP Diversity Plus: 4H Assay for Monocyte Chemoattractant Protein-1 (MCP1) Biomarker Activity (AID 2283018); settings: primary human endothelial cells (HUVEC); actives raise or lower the signal
Method in brief: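 ELISA read-out of MCP-1 from human vascular endothelial primary cells taken at 24 hours after compound exposure. Activity was fitted in both directions relative to DMSO, which served as negative control.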

[13] = target: Peroxisome proliferator-activated receptor gamma (Homo sapiens) (UniProt P37231); assay: ATG_PPARg_TRANS: Attagene TRANS-FACTORIAL HepG2 Assay for human Peroxisome Proliferator-activated Receptor-gamma (PPARg) (AID 2283007; active = hit-call score of the fitted dose curve at least 0.9, where 1 is the maximum)
Sequence of Peroxisome proliferator-activated receptor gamma (Homo sapiens) (P37231 whole entry, looked up): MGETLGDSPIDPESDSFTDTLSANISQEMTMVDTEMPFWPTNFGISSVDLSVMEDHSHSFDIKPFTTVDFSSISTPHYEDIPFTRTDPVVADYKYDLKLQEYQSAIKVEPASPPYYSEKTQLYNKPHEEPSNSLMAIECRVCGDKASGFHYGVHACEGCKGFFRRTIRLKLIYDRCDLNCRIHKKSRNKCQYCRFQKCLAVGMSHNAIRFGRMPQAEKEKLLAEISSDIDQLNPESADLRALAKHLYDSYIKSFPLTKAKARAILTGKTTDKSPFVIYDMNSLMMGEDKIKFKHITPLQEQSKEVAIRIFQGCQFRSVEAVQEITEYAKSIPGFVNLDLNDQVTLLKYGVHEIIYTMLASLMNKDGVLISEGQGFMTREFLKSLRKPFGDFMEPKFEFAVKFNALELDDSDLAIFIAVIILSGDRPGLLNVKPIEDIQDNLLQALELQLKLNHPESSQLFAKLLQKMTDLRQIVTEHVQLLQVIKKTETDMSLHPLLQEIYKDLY
Method in brief: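 Twenty-four hours after chemical dosing of transiently transfected HepG2 cells, isolated RNA was converted to cDNA, reporter sequences amplified and 6-FAM-labelled, then HpaI-digested and analysed by capillary electrophoresis. Signal increase against DMSO was fitted.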

[14] = target: human Retinoic Acid Receptor gamma (RARg), RARG (gene 5916) (UniProt P13631); assay: ATG_RARg_TRANS: Attagene TRANS-FACTORIAL HepG2 Assay for human Retinoic Acid Receptor gamma (RARg) (AID 2283009; active = hit-call score of the fitted dose curve at least 0.9, where 1 is the maximum)
Sequence of human Retinoic Acid Receptor gamma (RARg), RARG (gene 5916) (P13631 whole entry, looked up): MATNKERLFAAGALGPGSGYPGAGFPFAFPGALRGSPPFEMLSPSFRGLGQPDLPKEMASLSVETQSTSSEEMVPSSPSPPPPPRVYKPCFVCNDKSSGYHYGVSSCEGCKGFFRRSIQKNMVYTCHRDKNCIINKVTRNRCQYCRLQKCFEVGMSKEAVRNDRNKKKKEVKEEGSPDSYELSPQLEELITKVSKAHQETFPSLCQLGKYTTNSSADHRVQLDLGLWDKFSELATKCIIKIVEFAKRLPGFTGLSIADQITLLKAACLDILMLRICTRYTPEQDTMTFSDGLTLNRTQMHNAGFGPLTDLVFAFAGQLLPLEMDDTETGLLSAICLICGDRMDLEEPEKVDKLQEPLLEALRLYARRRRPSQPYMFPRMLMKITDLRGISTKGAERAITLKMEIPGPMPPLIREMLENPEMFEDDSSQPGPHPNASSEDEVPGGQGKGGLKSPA
Method in brief: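 Transient transfection of HepG2 with multi-reporter constructs, then 24 h chemical treatment. Total RNA isolated, reverse-transcribed, PCR-amplified, fluorescently labelled and resolved by capillary electrophoresis; activity scored as mRNA induction versus DMSO.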

[15] = target: human Retinoid X Receptor beta (RXRb), RXRB (gene 6257) (UniProt P28702); assay: ATG_RXRb_TRANS: Attagene TRANS-FACTORIAL HepG2 Assay for human Retinoid X Receptor beta (RXRb) (AID 2283013; active = hit-call score of the fitted dose curve at least 0.9, where 1 is the maximum)
Sequence of human Retinoid X Receptor beta (RXRb), RXRB (gene 6257) (P28702 whole entry, looked up, the tested form may be a part): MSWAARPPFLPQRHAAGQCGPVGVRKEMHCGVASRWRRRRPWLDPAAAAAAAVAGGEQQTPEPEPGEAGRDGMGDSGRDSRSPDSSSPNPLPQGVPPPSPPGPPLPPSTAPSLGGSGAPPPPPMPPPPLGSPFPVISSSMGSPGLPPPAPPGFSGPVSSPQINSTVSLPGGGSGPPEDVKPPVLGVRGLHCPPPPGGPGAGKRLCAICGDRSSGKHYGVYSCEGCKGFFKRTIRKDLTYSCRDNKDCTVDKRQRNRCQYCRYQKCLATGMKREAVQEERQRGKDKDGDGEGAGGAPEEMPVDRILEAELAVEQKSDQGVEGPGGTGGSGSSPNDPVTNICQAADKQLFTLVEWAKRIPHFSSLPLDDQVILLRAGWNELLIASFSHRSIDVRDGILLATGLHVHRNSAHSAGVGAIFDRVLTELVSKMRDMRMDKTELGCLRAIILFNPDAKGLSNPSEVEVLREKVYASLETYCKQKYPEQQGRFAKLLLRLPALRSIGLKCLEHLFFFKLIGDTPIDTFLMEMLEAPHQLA
Method in brief: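 Transfect HepG2 with GAL4-UAS multi-reporter constructs (chimeric NR-Gal4, TRANS format); dose compound 24 h; isolate RNA, RT-PCR, FAM primer extension, HpaI digest; quantify by capillary electrophoresis; positive direction vs DMSO.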

[16] = target: Retinoic acid receptor RXR-alpha (Homo sapiens) (UniProt P19793); assay: ATG_RXRa_TRANS: Attagene TRANS-FACTORIAL HepG2 Assay for human Retinoid X Receptor alpha (RXRa) (AID 2283012; active = hit-call score of the fitted dose curve at least 0.9, where 1 is the maximum)
Method in brief: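 Transient transfection of human HepG2 with multiple GAL4-UAS reporter constructs; 24 h compound exposure; total RNA isolated, reverse-transcribed, PCR-amplified, 6-FAM labelled, HpaI-cut, resolved by capillary electrophoresis. Positive-direction fit versus DMSO.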

[17] = target: human RAR-related Orphan Receptor gamma (RORg), RORC (gene 6097) (UniProt P51449); assay: ATG_RORg_TRANS: Attagene TRANS-FACTORIAL HepG2 Assay for human RAR-related Orphan Receptor gamma (RORg) (AID 2283011; active = hit-call score of the fitted dose curve at least 0.9, where 1 is the maximum)
Sequence of human RAR-related Orphan Receptor gamma (RORg), RORC (gene 6097) (P51449 whole entry, looked up, the tested form may be a part): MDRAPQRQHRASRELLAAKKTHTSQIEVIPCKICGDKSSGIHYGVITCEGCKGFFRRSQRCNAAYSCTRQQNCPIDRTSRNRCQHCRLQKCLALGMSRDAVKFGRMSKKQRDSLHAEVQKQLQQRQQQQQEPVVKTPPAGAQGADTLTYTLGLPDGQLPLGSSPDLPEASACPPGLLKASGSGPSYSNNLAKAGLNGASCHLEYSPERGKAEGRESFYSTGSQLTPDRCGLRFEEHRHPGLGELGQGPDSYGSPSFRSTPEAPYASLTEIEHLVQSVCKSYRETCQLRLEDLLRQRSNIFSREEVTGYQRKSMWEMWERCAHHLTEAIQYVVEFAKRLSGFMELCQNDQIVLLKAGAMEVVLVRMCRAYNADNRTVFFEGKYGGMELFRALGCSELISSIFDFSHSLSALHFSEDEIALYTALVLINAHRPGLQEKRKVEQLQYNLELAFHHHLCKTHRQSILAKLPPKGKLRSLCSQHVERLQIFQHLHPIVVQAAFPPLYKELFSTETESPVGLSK
Method in brief: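 First, HepG2 liver cells were transfected with GAL4-UAS-driven reporter constructs and the RORg-Gal4 fusion. Next, they were treated with chemical for 24 h. Finally, reporter mRNA was quantified by RT-PCR and capillary electrophoresis, with upward activity fitted against DMSO.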

[18] = read-out: Human Leukocyte Antigen - DR isotype (HLADR), HLA-DRA (gene 3122); assay: BSK_3C_HLADR: BioMAP Diversity Plus: 3C Assay for Human Leukocyte Antigen - DR isotype (HLADR) Biomarker Activity (AID 2283019); settings: primary human endothelial cells (HUVEC); actives raise or lower the signal
Method in brief: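 ELISA readout of surface HLA-DR on human umbilical vein endothelium, taken 24 h after chemical treatment. Gain- and loss-of-signal were both fitted relative to DMSO.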

Sequence of E-selectin (Homo sapiens) (P16581 whole entry, looked up): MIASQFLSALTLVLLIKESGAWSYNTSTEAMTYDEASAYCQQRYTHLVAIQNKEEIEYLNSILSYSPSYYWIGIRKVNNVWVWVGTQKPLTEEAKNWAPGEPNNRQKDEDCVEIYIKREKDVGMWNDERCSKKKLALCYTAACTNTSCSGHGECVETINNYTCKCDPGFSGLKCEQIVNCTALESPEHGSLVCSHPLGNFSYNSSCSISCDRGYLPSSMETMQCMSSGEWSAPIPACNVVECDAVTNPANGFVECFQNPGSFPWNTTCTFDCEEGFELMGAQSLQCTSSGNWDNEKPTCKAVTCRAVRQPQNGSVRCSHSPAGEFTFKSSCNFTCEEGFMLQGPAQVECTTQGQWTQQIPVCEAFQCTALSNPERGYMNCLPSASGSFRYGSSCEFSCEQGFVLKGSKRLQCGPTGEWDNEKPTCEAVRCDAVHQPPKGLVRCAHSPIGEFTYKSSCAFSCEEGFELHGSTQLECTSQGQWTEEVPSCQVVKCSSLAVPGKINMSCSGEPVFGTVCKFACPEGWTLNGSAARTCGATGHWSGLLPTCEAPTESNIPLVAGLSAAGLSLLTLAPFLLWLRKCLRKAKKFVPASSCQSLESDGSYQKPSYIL

With `CC(C)[N+](C)(CCOC(=O)C1c2ccccc2Oc2ccccc21)C(C)C` the outcome [1] was “inactive”, the outcome [2] was “inactive” and the outcome [3] was “inactive”. The outcome [4] was “inactive”, the outcome [5] was “inactive” and the outcome [6] was “inactive”. The outcome [7] was “inactive”, the outcome [8] was “inactive” and the outcome [9] was “inactive”. The outcome [10] was “inactive”, the outcome [11] was “inactive” and the outcome [12] was “inactive”.

For `CC/C=C\CCOC(=O)c1ccccc1O`, the AC50 [1] was 20 µM (active), the outcome [2] was “inactive” and the outcome [3] was “inactive”. The AC50 [4] was 31.3 µM (active), the AC50 [5] was 22.8 µM (active) and the AC50 [13] was 39.5 µM (active). The outcome [6] was “inactive”, the outcome [14] was “inactive” and the outcome [7] was “inactive”. For the same compound, the outcome [15] was “inactive”, the outcome [8] was “inactive” and the outcome [10] was “inactive”. For the same compound, the AC50 [11] was 29.7 µM (active).

For `O=C1CCCCCCCCCCC1`, the outcome [1] was “inactive”, the outcome [2] was “inactive” and the outcome [3] was “inactive”. For the same compound, the outcome [4] was “inactive”, the outcome [5] was “inactive” and the AC50 [6] was 27.4 µM (active). For the same compound, the outcome [14] was “inactive”, the outcome [7] was “inactive” and the outcome [16] was “inactive”. For the same compound, the AC50 [15] was 44.4 µM (active), the outcome [10] was “inactive” and the outcome [11] was “inactive”. For the same compound, the outcome [12] was “inactive”.

In the case of `COc1ccc(C(=O)/C(Br)=C\C(=O)O)cc1`, the AC50 [1] is reported as 8.38 µM (active) and 20 µM (active), the outcome [2] is reported as “inactive” and the AC50 [4] is reported as 32.2 µM (active) and 33.3 µM (active). The AC50 [5] was 6.82 µM (active) and 20 µM (active), the AC50 [6] was 6.78 µM (active) and the outcome [17] was “inactive”. For the same compound, the outcome [15] was “inactive”, the outcome [8] was “inactive” and the AC50 [9] was 15.2 µM (active) and 20 µM (active). For the same compound, the AC50 [10] was 25.5 µM (active) and 15.9 µM (active), the AC50 [11] was 28.8 µM (active) and 30.2 µM (active) and the AC50 [12] was 16.6 µM (active) and 29.4 µM (active). For the same compound, the AC50 [18] was 12.4 µM (active) and 20 µM (active).
